# High-throughput results: PubChem BioAssay, National Center for Advancing Translational Sciences (NCATS)
# Many of the other results were omitted from the sample, so hits are more common in it than they were.
# VACV mCherry inh: qHTS for Stage-Specific Inhibitors of Vaccinia Orthopoxvirus: mCherry Reporter Primary qHTS | Vaccinia virus mCherry reporter infection, fluorescence | Potency, µM (top dose mostly 36.5 µM), for inactives: top-dose activity change, negative = inhibition, usual class: inhibitors | 0.63% of 310,000 active | AID 720579, 2013; calls by dose curve; tested in A549 cells; note: potency is the fitted concentration of half-maximal effect; % is set by controls: 0 for no effect and ±100 for the full control effect; nearly all actives have a fitted effect of over 35% in size
# Cycloheximide cs: Cycloheximide Counterscreen for Small Molecule Inhibitors of Shiga Toxin; 12% of 300,000 active; AID 2314, 2010; cell reporter, cycloheximide protein synthesis inhibition counterscreen; max response, %; in the data active = max response mostly above about 13%, no sharp cut-off; inactive = mostly below about 14%; note: read at 38.3 µM for the half of the compounds with a filed dose; 0% is about no effect
# Marburg entry inh: qHTS for inhibitors of binding or entry into cells for Marburg Virus. AID 540276, 2011. 1.8% of 300,000 active. Potency, µM (highest dose often 37.8 µM), for inactives: at the top dose activity change, negative = inhibition, usual class: inhibitors. Marburg virus pseudotyped entry inhibition, cell reporter; calls by dose curve; tested in HEK293 cells; note: potency is the fitted concentration of half-maximal effect; % is set by controls: 0 for no effect and ±100 for the full control effect
# Vaccinia Venus: qHTS for Stage-Specific Inhibitors of Vaccinia Orthopoxvirus: Venus Reporter Primary qHTS | Vaccinia virus Venus reporter expression, fluorescence | Potency, µM (doses to about 36.5 µM), inactives show top-dose activity change, negative = inhibition, most hits filed as inhibitors | 0.46% of 330,000 active; calls by dose curve; tested in A549 cells; note: potency is the fitted concentration of half-maximal effect; % is set by controls: 0 for no effect and ±100 for the full control effect; nearly all actives have a fitted effect of over 30% in size
# LASV entry inh: qHTS for Inhibitors of binding or entry into cells for Lassa Virus; Lassa virus pseudotype entry inhibition, cell reporter; Potency, µM (top dose mostly 37.9 µM), for inactives: at the top dose activity change, negative = inhibition, actives largely listed as inhibitors; 1.2% of 300,000 active; calls by dose curve; tested in HEK293 cells; note: potency is the fitted concentration of half-maximal effect; % is set by controls: 0 for no effect and ±100 for the full control effect; nearly all actives have a fitted effect of over 50% in size
# Shiga inhibitor: A qHTS for Small Molecule Inhibitors of Shiga Toxin; inhibition, % at 38.7 µM; Vero cells, Shiga toxin protein synthesis inhibition reporter; 9.2% of 290,000 active; in the data active = inhibition mostly above about 28%, no sharp cut-off; inactive = mostly below about 43%; note: 0% is about no effect
# Active calls of the source: *; i = inactive; u = inconclusive; x = not tested or not shown; ! = not active in a repeat; [ ] = dose if it differs, or a comment.
SMILES,VACV mCherry inh,Cycloheximide cs,Marburg entry inh,Vaccinia Venus,LASV entry inh,Shiga inhibitor
COc1ccc(-c2nsc(NC(=O)c3oc4ccccc4c3C)n2)cc1,-3.2%,x,-17.7%[46.1 µM],-8.6%,u,x
O=C(NCCc1ccc(Cl)cc1)C1(c2cccs2)CCOCC1,-5.0%,x,x,2.1%,16.0%[46.1 µM],x
Cc1cnc(NC(=O)COc2ccccc2Cl)s1,x,10.7,2.31µM*,x,1.83µM*,-14.5
Cc1ccc2oc(=O)n(CCCOc3ccc(Cl)cc3)c2c1,-19.5%,x,u,-19.4%,26.4%[46.1 µM],x
CSc1ncc(C(=O)N2CCN(c3cccc(Cl)c3)CC2)c(C)n1,-12.7%,x,x,-11.1%,8.0%[46.1 µM],x
COc1ccc(C)c2sc(N(CCN(C)C)C(=O)c3cccc(N4C(=O)CCC4=O)c3)nc12,-6.0%,x,-13.4%,-7.9%,-1.3%,x
COc1ccccc1N1CCN(CCCCNS(=O)(=O)c2cccc3c(N(C)C)cccc23)CC1,x,x,7.08µM*,x,14.6µM*,x
Cc1cc(C)c(S(=O)(=O)/N=C2\C=C(Nc3ccc(C(=O)O)cc3)C(=O)c3ccccc32)c(C)c1,u,6.4,5.62µM*,u,u,23.5
O=C(NCc1csc(-c2cccs2)n1)c1ccccc1,x,32.3*,x,x,x,38.2*
O=C1[C@@H]2[C@H](ON(c3ccccc3)[C@H]2c2ccncc2)C(=O)N1c1ccccc1,x,x,17.9%,x,x,x
COc1cc(O)c(CC=C(C)C)c(O)c1C(=O)CCc1ccc(O)cc1,u,-5.7,x,u,x,25.9*
Cc1nc2ccc3nc(NC(=O)C4COc5ccccc5O4)sc3c2s1 (stereo unspecified),u,2.7,x,-25.9%,x,18.4
Cc1ccc2nc(-c3ccc(NC(=O)c4ccccc4S(C)(=O)=O)cc3)sc2c1,-14.5%,x,x,-17.3%,14.8%[46.1 µM],x
O=C(CSc1nc2ncccc2[nH]1)Nc1ccccc1-c1ccccc1,-10.9%[7.34 µM],-5.0,x,-11.8%[7.34 µM],x,-5.0
Cc1nc(C)n(CC(=O)NCC2Cc3cc(-c4cccc(OC(F)(F)F)c4)ccc3O2)n1 (stereo unspecified),-2.3%,x,x,-6.0%,x,x
CC(C)(C)NC(=O)COc1ccc(-c2ccccc2)cc1,x,29.9*,-0.2%,x,u,86.3*
O=C(/C=C/c1ccc(Cl)cc1)N1CCN(c2ccc(Cl)cc2[N+](=O)[O-])CC1,x,4.2,3.6%,-17.3%,3.2%,7.6
COc1ccc(C2CC(=O)N(CC(=O)Nc3cc(C)ccc3C)c3ccccc3S2)cc1 (stereo unspecified),-4.2%,x,4.4%[46.1 µM],6.7%,x,x
O=C(COC(=O)c1cccs1)Nc1ccccc1,-3.9%,50.8*,1.4%,-13.7%,8.1%,108.8*
NC(=O)c1ccsc1NC(=O)COC(=O)c1nc(Cl)ccc1Cl,-16.5%,x,-8.4%[46.1 µM],-5.1%,1.8%,x
O=C(CCc1ccc(S(=O)(=O)N2CCOCC2)cc1)Nc1ccc2c(c1)OCCO2,x,14.3*,x,x,x,49.0*
CCOC(=O)c1ccc(-n2c(CN3CCC(O)CC3)nc3ccc([N+](=O)[O-])cc3c2=O)cc1,x,15.4,x,x,x,4.3
COc1ccc(-c2cc3ncc(-c4ccccc4)c(N)n3n2)cc1,u,36.1*,u,u,-27.0%[46.1 µM],61.4*
O=C(CCS(=O)(=O)c1ccc(Br)cc1)Nc1ccc(F)cc1F,-5.5%,x,x,-7.6%,19.2%[46.1 µM],x
Cc1cc(C)n(-c2nc(NCCN(C)C)c3c4c(sc3n2)COC(C)(C)C4)n1,-2.2%,8.5,7.08µM*,-24.5%,12.6µM*,10.3
SMILES,VACV mCherry inh,Cycloheximide cs,Marburg entry inh,Vaccinia Venus,LASV entry inh,Shiga inhibitor
COc1cc2c(cc1OC)CN(S(=O)(=O)/C=C/c1ccccc1)CC2,i,-0.6,u,-21.2%,1.26µM*,-8.0
CCc1cc2c(cc3c(=O)n(CC(=O)NC(C)c4ccccc4)ncn32)s1 (stereo unspecified),-22.1%,x,2.3%[46.1 µM],-13.9%,x,x
CCc1ccc(NC(=O)CSc2nc3ncccc3[nH]2)cc1,-1.7%,x,x,-11.3%,2.1%[46.1 µM],x
CCCCC(=O)Nc1ccc(NC(=O)CCCC)nc1,-2.7%,12.8*,2.1%,-11.5%,16.8%,63.3
CCOC(=O)c1sc(NC(=O)c2ccc(OC)cc2)nc1C,i,5.4,10.3%[46.1 µM],-3.1%,9.1%[46.1 µM],6.8
COc1cc(-c2cnc3ccccc3c2)cc2c1OCCN(S(=O)(=O)C[C@]13CC[C@H](CC1=O)C3(C)C)C2,-10.7%,x,x,3.5%,x,x
O=C(CCSCc1ccccc1)Nc1ccc2c(c1)OCCO2,x,58.5*,0.2%,x,3.5%,48.2*
CCC1(C2CCN(Cc3ccccc3Cl)CC2)NC(=O)N(CC2COc3ccccc3O2)C1=O (stereo unspecified),-18.4%,x,x,-19.3%,x,x
CCc1ccc(C(=O)COC(=O)c2cccc(N3C(=O)c4c(C)nc5ccccc5c4C3=O)c2)cc1,x,56.1*,u,x,u,102.8*
Cc1[nH]c2ccccc2c1/C=N/NC(=O)c1cccs1,x,51.0*,7.7%,x,11.8%,100.4
CCc1ccc(C2=NN(C(=O)OC)C(O)(C(F)(F)F)C2)cc1 (stereo unspecified),-15.7%,37.0*,u,-3.6%,u,61.7*
CC(=O)Nc1cccc(/C(C)=N/NC(N)=S)c1,-12.7%,7.7,0.6%[46.1 µM],-5.4%,20.2%,-9.5
COc1ccc(/C=N/NC2=NS(=O)(=O)c3ccccc32)cc1OC(C)=O,-14.2%,8.9,11.7%,-4.7%,3.4%,-11.7
Clc1ccc(OCc2nnc(SCc3nnc(-c4ccccc4)o3)o2)c(Cl)c1,x,39.2*,-30.4%,x,u,56.0*
C[C@@H](C(=O)NCCc1ccccc1F)N1C(=O)N2CCc3c([nH]c4ccccc34)[C@@]2(C)C1=O,-21.1%,23.3*,x,-10.5%,x,29.6*
CCCCC(CC)CNC(=O)C1CCC(CNS(=O)(=O)c2cccc3nsnc23)CC1 (stereo unspecified),-16.5%,x,-17.7%[46.1 µM],-0.8%,1.7%[46.1 µM],x
O=C(Nc1cccc(Br)c1)c1ccc(OC2CSC2)cc1,x,42.9*,x,x,x,147.4*
CCn1c2ccccc2c2cc(NC(=O)COC(=O)Cc3cn4ccsc4n3)ccc21,x,-3.4,-8.0%,10µM*,-1.2%,46.4
COC(=O)[C@@]1(C=C[C@@H](C)[C@H](OC)c2ccccc2Br)[C@@H]2OCCC[C@@H]21,x,x,-4.4%[14.2 µM],x,x,x
Nc1cc(=O)[nH]c(SCc2ccc(Cl)cc2)n1,x,-1.4,-10.1%,x,-11.1%,33.0
S=C(NCCc1ccccn1)Nc1ccc(Cl)c(Cl)c1,-22.4%,1.6,-35.1%,-11.0%,13.0%,41.5*
O=C(NNC(=O)c1cc2ccccc2o1)c1ccc(F)cc1,-12.5%,x,2.7%,-14.5%,-1.4%,x
Cc1ccc(C(=O)c2oc3ccc(Cl)cc3c2NC(=O)CN2CCN(C)CC2)cc1,x,-1.8,x,x,x,-3.4
COc1ccc2cc3cc(C(=O)NCc4ccco4)oc3nc2c1,x,-1.4,-13.1%,x,u,-6.0
Cc1cc(O)c(C(C)C)cc1NS(=O)(=O)c1ccccc1,x,-1.9,6.9%,x,10.1%,-3.7
SMILES,VACV mCherry inh,Cycloheximide cs,Marburg entry inh,Vaccinia Venus,LASV entry inh,Shiga inhibitor
CCn1cc(CNC(=O)/C=C/c2cnn(C)c2)c(C)n1,-8.8%,-1.1,4.9%,-1.7%,u,14.4
O=C(O)CCCN=C1NC2(CCCC2)CC2=C1CCCC2,x,x,-0.1%,x,x,x
Cc1ccc(C(=O)/C=C/c2c[nH]c3ccccc23)cc1,i,51.9*,11.2%,-12.7%,-5.2%,148.0*
COc1ccc(C(=O)Nc2cccc(/C(C)=N/NC(=O)c3ccc([N+](=O)[O-])c(C)c3)c2)cc1OC,-13.0%,24.5,u,-1.8%,u,27.1
CSc1nc2sc(-c3ccccc3)cc2c(=O)n1N,i,22.0*,-14.9%,-3.0%,u,48.2
Cc1cc(C)cc(NC(=O)Cn2c(=O)n(C(C)C)c(=O)c3oc4ccccc4c32)c1,-5.2%,x,x,-4.3%,18.8%[46.1 µM],x
